Assay [1] deals with Retinoic acid receptor RXR-alpha (Homo sapiens) (UniProt P19793). The experiment in a line: ATG_RXRa_TRANS: Attagene TRANS-FACTORIAL HepG2 Assay for human Retinoid X Receptor alpha (RXRa) (AID 2283012; active = hit-call score of the fitted dose curve at least 0.9, where 1 is the maximum). A digest of the protocol:
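Chimeric NR-GAL4 trans-activation in HepG2, 24 h treatment; reporter transcripts quantified by fluorescence on capillary electrophoresis, analysed for upward change from DMSO.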

Read-out in assay [2]: E-selectin (Homo sapiens) (UniProt P16581)
The experiment in a line: BSK_3C_Eselectin: BioMAP Diversity Plus: 3C Assay for Eselectin Biomarker Activity (AID 2283015).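 As to outcome: cell surface E-selectin protein quantified by ELISA 24 h after dosing.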 The conditions noted are these: primary human endothelial cells (HUVEC); actives raise or lower the signal. A digest of the protocol:
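HUVEC, 3C stimulation; compound exposure 24 h; E-selectin by ELISA; gain- or loss-of-signal fitted bidirectionally vs DMSO baseline.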

Read-out in assay [3]: Interleukin-1 alpha (IL1a), IL1A (gene 3552)
The experiment in a line: BSK_BE3C_IL1a: BioMAP Diversity Plus: BE3C Assay for Interleukin-1 alpha (IL1a) Biomarker Activity (AID 2283016). The conditions noted are these: primary human bronchial epithelial cells; actives raise or lower the signal. A digest of the protocol:
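Measured in human lung primary bronchial epithelial cells: IL-1a by ELISA at 24 h after dosing, with bidirectional fitting against DMSO.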

Read-out in assay [4]: Monocyte Chemoattractant Protein-1 (MCP1), CCL2 (gene 6347)
The experiment in a line: BSK_3C_MCP1: BioMAP Diversity Plus: 3C Assay for Monocyte Chemoattractant Protein-1 (MCP1) Biomarker Activity (AID 2283017). To be noted: primary human endothelial cells (HUVEC); actives raise or lower the signal. A digest of the protocol: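 HUVEC, 3C system; 24 h chemical exposure; MCP-1 by ELISA; bidirectional curve fit vs DMSO baseline.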

Read-out in assay [5]: Monocyte Chemoattractant Protein-1 (MCP1), CCL2 (gene 6347)
The experiment in a line: BSK_4H_MCP1: BioMAP Diversity Plus: 4H Assay for Monocyte Chemoattractant Protein-1 (MCP1) Biomarker Activity (AID 2283018). To be noted: primary human endothelial cells (HUVEC); actives raise or lower the signal. In short, it runs like this: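 Primary human umbilical vein endothelium is exposed to chemical for 24 h before MCP-1 is assayed by ELISA. Concentration-response fitted bidirectionally relative to DMSO.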

Read-out in assay [6]: Human Leukocyte Antigen - DR isotype (HLADR), HLA-DRA (gene 3122)
The assay can be described thus: BSK_3C_HLADR: BioMAP Diversity Plus: 3C Assay for Human Leukocyte Antigen - DR isotype (HLADR) Biomarker Activity (AID 2283019).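 As to outcome: ELISA of cell-surface HLA-DR on HUVEC 24 h after dosing.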 To be noted: primary human endothelial cells (HUVEC); actives raise or lower the signal. In short, it runs like this: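 HUVEC, 3C stimulation, 24 h post-dose; HLA-DR by ELISA; bidirectional curve fit vs DMSO baseline; gain or loss of signal scored.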

Read-out in assay [7]: Interleukin-8 (IL8), CXCL8 (gene 3576)
The experiment in a line: BSK_3C_IL8: BioMAP Diversity Plus: 3C Assay for Interleukin-8 (IL8) Biomarker Activity (AID 2283020). To be noted: primary human endothelial cells (HUVEC); actives raise or lower the signal. A digest of the protocol: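 Using DMSO-treated wells as the baseline, bidirectional curve fitting was applied to ELISA-measured IL-8 from human umbilical vein endothelial cultures sampled 24 h after compound addition.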

Read-out in assay [8]: Monokine induced gamma interferon (MIG), CXCL9 (gene 4283)
The assay can be described thus: BSK_3C_MIG: BioMAP Diversity Plus: 3C Assay for Monokine induced gamma interferon (MIG) Biomarker Activity (AID 2283021).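 As to AC50: MIG protein level measured by immunoassay in the treated endothelial cultures.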 To be noted: primary human endothelial cells (HUVEC); actives raise or lower the signal. In short, it runs like this: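 ELISA-measured MIG in dosed HUVEC 3C cultures at 24 h, analysed by bidirectional fitting with DMSO defining baseline activity.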

Assay [9] has as its target human Retinoid X Receptor beta (RXRb), RXRB (gene 6257) (UniProt P28702). The assay can be described thus: ATG_RXRb_TRANS: Attagene TRANS-FACTORIAL HepG2 Assay for human Retinoid X Receptor beta (RXRb) (AID 2283013; active = hit-call score of the fitted dose curve at least 0.9, where 1 is the maximum). In short, it runs like this: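 After a 24 h incubation with test chemical, transfected HepG2 cells carrying NR-Gal4 fusions and GAL4-UAS reporter transcription units yield RNA whose reporter cDNA is FAM-labelled, HpaI-cut and sized by capillary electrophoresis; increases over DMSO are scored.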

In assay [10] the target is human Thyroid Receptor alpha (THRa1), THRA (gene 7067) (UniProt P10827). The assay can be described thus: ATG_THRa1_TRANS: Attagene TRANS-FACTORIAL HepG2 Assay for human Thyroid Receptor alpha (THRa1) (AID 2283014; active = hit-call score of the fitted dose curve at least 0.9, where 1 is the maximum). A digest of the protocol: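 Transient HepG2 transfection, NR-Gal4 chimera driving GAL4-UAS reporters; 24 h compound exposure; total RNA, oligo(dT) RT, PCR, fluorescent primer extension, capillary electrophoresis. Upward direction vs DMSO control.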

Structures are written as SMILES. Inconclusive results are not listed. Calls of active or inactive are those of the source. The calls were made as follows, unless noted: active = hit-call score of the fitted dose curve at least 0.9, where 1 is the maximum; inactive = score below 0.9.

Sequence of human Retinoid X Receptor beta (RXRb), RXRB (gene 6257) (P28702 whole entry, looked up, the tested form may be a part): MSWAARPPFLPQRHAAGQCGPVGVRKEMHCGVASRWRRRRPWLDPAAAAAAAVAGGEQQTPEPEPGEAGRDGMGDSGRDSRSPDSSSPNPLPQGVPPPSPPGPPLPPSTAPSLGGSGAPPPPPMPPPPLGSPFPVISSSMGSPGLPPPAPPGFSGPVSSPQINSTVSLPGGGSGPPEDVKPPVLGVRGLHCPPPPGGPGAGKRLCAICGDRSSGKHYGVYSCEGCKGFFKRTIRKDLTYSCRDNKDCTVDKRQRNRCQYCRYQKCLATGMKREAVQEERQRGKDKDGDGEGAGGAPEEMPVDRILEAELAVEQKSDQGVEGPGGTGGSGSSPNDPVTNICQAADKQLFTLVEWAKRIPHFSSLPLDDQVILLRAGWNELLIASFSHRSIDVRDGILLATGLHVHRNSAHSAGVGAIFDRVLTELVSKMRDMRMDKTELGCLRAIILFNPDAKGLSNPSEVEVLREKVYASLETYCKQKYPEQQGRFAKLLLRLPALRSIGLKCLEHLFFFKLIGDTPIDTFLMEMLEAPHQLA
Sequence of Retinoic acid receptor RXR-alpha (Homo sapiens) (P19793 whole entry, looked up, the tested form may be a part): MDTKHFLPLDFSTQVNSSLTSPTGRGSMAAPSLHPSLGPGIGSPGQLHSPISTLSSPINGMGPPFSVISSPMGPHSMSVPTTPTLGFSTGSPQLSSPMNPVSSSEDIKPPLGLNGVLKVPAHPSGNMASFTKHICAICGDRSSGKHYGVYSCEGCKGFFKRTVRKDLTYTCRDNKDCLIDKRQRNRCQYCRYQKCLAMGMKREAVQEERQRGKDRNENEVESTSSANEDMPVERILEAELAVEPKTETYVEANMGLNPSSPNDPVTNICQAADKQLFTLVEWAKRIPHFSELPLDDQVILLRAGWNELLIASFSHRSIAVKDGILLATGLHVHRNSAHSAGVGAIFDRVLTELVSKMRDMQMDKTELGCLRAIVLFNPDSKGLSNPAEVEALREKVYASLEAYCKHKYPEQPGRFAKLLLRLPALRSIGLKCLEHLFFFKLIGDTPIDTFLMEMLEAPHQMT
Sequence of human Thyroid Receptor alpha (THRa1), THRA (gene 7067) (P10827 whole entry, looked up, the tested form may be a part): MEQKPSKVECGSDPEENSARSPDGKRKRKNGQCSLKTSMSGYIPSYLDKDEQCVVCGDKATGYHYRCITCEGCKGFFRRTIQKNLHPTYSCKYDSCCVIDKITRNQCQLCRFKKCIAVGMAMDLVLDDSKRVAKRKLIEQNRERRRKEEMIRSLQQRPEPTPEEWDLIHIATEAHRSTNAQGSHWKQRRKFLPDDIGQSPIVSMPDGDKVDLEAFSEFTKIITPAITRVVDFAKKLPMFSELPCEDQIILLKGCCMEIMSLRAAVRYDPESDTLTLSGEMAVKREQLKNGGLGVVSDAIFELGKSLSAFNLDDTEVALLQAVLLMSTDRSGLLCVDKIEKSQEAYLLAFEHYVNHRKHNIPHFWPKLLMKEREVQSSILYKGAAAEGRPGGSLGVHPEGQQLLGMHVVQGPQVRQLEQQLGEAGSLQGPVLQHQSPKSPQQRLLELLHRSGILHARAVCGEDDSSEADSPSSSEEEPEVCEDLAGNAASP
Sequence of E-selectin (Homo sapiens) (P16581 whole entry, looked up): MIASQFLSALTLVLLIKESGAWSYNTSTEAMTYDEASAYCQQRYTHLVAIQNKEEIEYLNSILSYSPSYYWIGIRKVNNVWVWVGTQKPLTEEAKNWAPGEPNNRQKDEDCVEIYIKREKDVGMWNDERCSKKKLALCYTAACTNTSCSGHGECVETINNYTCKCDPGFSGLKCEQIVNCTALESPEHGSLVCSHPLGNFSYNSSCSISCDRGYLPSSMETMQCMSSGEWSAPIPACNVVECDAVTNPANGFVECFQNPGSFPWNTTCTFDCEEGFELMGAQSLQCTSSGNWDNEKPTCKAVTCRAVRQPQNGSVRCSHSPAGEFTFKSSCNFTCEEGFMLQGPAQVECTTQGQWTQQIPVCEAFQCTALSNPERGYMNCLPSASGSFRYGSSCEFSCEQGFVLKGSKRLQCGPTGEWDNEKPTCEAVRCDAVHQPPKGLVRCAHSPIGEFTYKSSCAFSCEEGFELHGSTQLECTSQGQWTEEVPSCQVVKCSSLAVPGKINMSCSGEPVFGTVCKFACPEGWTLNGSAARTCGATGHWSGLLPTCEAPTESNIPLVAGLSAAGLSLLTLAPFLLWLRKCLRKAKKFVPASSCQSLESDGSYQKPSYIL

Take `O=c1[nH]c2ccc(S(=O)CCN3CCC(Cc4ccc(F)cc4)CC3)cc2o1` (stereo not drawn): the compound was called inactive in assay [1], in [2], in [3], in [4], in assay [6] and in assay [7]. For the same compound, the result in assay [8] was inactive. Moreover, in assay [5], the AC50 is 4.88 µM (active).
With `O=C(O)CC(O)C(=O)O` (stereo not drawn), the outcome in assay [1], in [2], in [3], in assay [4], in assay [5] and in assay [6] was inactive. Also, the result in [7] and in assay [8] was inactive.
For the compound `Cn1c(=O)cc(Oc2ccc(F)cc2F)c2cnc(NCC(C)(C)O)nc21`, the compound was classed as inactive in assay [9], in assay [10], in assay [2], in assay [3], in [5] and in assay [8]. In addition, the AC50 in [4] was 3.14 µM (active); in assay [6], 3.11 µM (active); in assay [7] it was 1.91 µM (active).
As to `Nc1ccc(Nc2ccccc2)cc1`, the compound was called inactive in assay [1], in assay [3], in assay [4], in assay [5], in assay [7] and in [8]. Also, the figures for the AC50 in assay [2] and in assay [6] were 5.7 µM (active) and 2.83 µM (active), respectively.
Regarding `CCOC(=O)CC(CC(=O)OCC)(OC(C)=O)C(=O)OCC`, the outcome in assay [9], in assay [10], in [2], in [3], in [4] and in [5] was inactive. For the same compound, the outcome in assay [6], in assay [7] and in assay [8] was inactive.
For the compound `O=C1CCCCCN1`, the compound was classed as inactive in assay [1], in assay [2], in assay [3], in [4], in assay [5] and in assay [6]. For the same compound, the result in assay [7] and in [8] was inactive.
Take `COCCOCCOCCOC`: the result in assay [1], in assay [9], in assay [10], in assay [2], in [3] and in assay [4] was inactive. Moreover, the outcome in assay [5], in [6], in [7] and in assay [8] was inactive.
`Oc1ccc2c(c1)-c1ccccc1C2`: the outcome in [1], in [10], in assay [2], in assay [3], in [4] and in assay [5] was inactive. Also, the result in assay [6], in assay [7] and in assay [8] was inactive. The AC50 in assay [9] was 26.2 µM (active).
For `CN(C)c1ccc(N=NS(=O)(=O)O)cc1`, the compound was classed as inactive in assay [9], in [10], in assay [2], in assay [3], in assay [4] and in assay [5]. The result in [6], in assay [7] and in [8] was inactive.
Consider `Cc1ccc(N)cc1O`, for which the compound was classed as inactive in assay [9], in [2], in assay [3], in assay [4], in assay [5] and in assay [6]. The outcome in [7] and in [8] was inactive.
With `CC(C)CCO`, the result in [9], in assay [10], in assay [2], in assay [3], in assay [4] and in assay [5] was inactive. In addition, the outcome in assay [6], in [7] and in [8] was inactive.
As to `CC[C@H](C)C(=O)O[C@H]1C[C@@H](C)C=C2C=C[C@H](C)[C@H](CC[C@@H]3C[C@@H](O)CC(=O)O3)[C@H]21`, the result in assay [9] and in assay [8] was inactive. The AC50 in assay [2] is 31.6 µM (active); in assay [3], 33.6 µM (active); in [4], 24 µM (active); in assay [5], 1.98 µM (active); in assay [6], 31.5 µM (active); in assay [7], 25.5 µM (active).
As to `Cn1cnc([N+](=O)[O-])c1Sc1ncnc2nc[nH]c12`, the call in assay [9], in assay [2], in assay [3], in assay [4], in assay [5] and in [6] was inactive. Further, the result in [7] and in assay [8] was inactive. The AC50 in assay [10] was 27.2 µM (active).
For `CC(C)CCCCCCOC(=O)c1ccc(C(=O)OCCCCCCC(C)C)c(C(=O)OCCCCCCC(C)C)c1`, the AC50 in [9] was 63.2 µM (active). Besides, the result in assay [2], in [3], in [4], in assay [5], in assay [6] and in assay [7] was inactive. In addition, the result in [8] was inactive.
In the case of `CC(=O)OCCC(C)C`, the call in assay [9], in assay [2], in assay [3], in assay [4], in assay [5] and in assay [6] was inactive. Moreover, the outcome in [7] and in assay [8] was inactive.
Take `CC[C@H]1CC[C@H](NCc2cc3c(cc2OC)[C@H]2C[C@H]2C(=O)N3C)[C@H](c2ccccc2)N1`: the result in assay [9], in assay [2], in assay [3], in assay [4], in assay [5] and in assay [6] was inactive. Besides, the result in [7] and in assay [8] was inactive.
In the case of `CCOC(=O)COc1ccc2c(c1)CC(NCC(O)c1cccc(Cl)c1)CC2` (stereo not drawn), the outcome in assay [9], in assay [10] and in [3] was inactive. Besides, the AC50 in [2] is 31.4 µM (active); in [4], 33.6 µM (active); in [5], 28.2 µM (active); in [6] it was 27.6 µM (active); in [7] it was 32.1 µM (active); in assay [8], 28.3 µM (active).
As to `C=CCCCCCCCCC(=O)O`, the AC50 in [9] was 74.8 µM (active). The result in assay [2], in assay [3], in assay [4], in assay [5], in assay [6] and in assay [7] was inactive. In addition, the outcome in assay [8] was inactive.
For `O=C1OC(=O)C2C3C=CC(C3)C12` (stereo not drawn), the result in assay [9], in assay [2], in assay [3], in [4], in assay [5] and in [6] was inactive. For the same compound, the result in assay [7] and in assay [8] was inactive.
`CC(O)CN(CCN(CC(C)O)CC(C)O)CC(C)O` (stereo not drawn): the compound was classed as inactive in assay [9], in [2], in [3], in assay [4], in assay [5] and in assay [6]. In addition, the result in assay [7] and in assay [8] was inactive.
On to `CC(C)c1cccc(C(C)C)c1N1C(=O)c2ccc(O)cc2C1=O`, for which the call in assay [9], in assay [4] and in [8] was inactive. The AC50 in assay [2] is 36.5 µM (active); in [3], 20 µM (active); in assay [5], 4.76 µM (active); in [6], 8.36 µM (active); in [7] it was 4.86 µM (active).

The record behind these values is PubChem BioAssay (EPA / NIEHS).
